This passage reports binding signal results from publication PMC8384837, “Expanding the binding specificity for RNA recognition by a PUF domain”.

Experiment in all cases: yeast three-hybrid, YBZ-1, SC-Leu-His + 0.5 mM 3-AT, 4 days
What all share (conditions): tags: N-Gal4 AD-HA kept; label: inside an RPR1-promoter hybrid RNA with tandem MS2 sites; ssRNA

In one test the target is PUM1 PUF domain R5-RFE (Homo sapiens, UniProt Q14671 828-1176, C1007R;R1008F;Q1011E). In short, it runs like this: (§1)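 Repeat regions from input (SC-Leu) and selection (SC-Leu-His + 0.5 mM 3-AT) plates were PCR-amplified and Illumina-sequenced after four days of growth. The cells were strain YBZ-1 with a LexA–MS2 coat fusion and a HIS3 reporter, co-expressing Pumilio-1 PUF domain libraries and matching RNA elements from a centromeric plasmid. The interaction score is the log change in variant frequency from input to selection, taken in log2 with a pseudocount of 1 for absent variants.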

In a further test the target is PUM1 PUF domain R5-KRI (Homo sapiens, UniProt Q14671 828-1176, C1007K;Q1011I). In short, it runs like this: as §1
The target of a further test is PUM1 PUF domain R5-RVM (Homo sapiens, UniProt Q14671 828-1176, C1007R;R1008V;Q1011M). In short, it runs like this: as §1
The next test deals with PUM1 PUF domain R1-QTK (Homo sapiens, UniProt Q14671 828-1176, S863Q;R864T;Q867K). The method in brief:
as §1

Another test addresses PUM1 PUF domain R1-RFQ (Homo sapiens, UniProt Q14671 828-1176, S863R;R864F). In short, it runs like this:
as §1

The target in a further test is PUM1 PUF domain R3-IYV (Homo sapiens, UniProt Q14671 828-1176, C935I;R936Y;Q939V). The method in brief:
as §1

For the next test, the target named is PUM1 PUF domain R8-RHR (Homo sapiens, UniProt Q14671 828-1176, N1122R;Y1123H;Q1126R). In short, it runs like this:
as §1

Another test has as its target PUM1 PUF domain R8-RMR (Homo sapiens, UniProt Q14671 828-1176, N1122R;Y1123M;Q1126R). The method in brief: as §1
A further test deals with PUM1 PUF domain R8-RHA (Homo sapiens, UniProt Q14671 828-1176, N1122R;Y1123H;Q1126A). In short, it runs like this:
as §1

In the next test the target is PUM1 PUF domain R4-SRT (Homo sapiens, UniProt Q14671 828-1176, N971S;H972R;Q975T). The method in brief: as §1
The target of a further test is PUM1 PUF domain R3-WYR (Homo sapiens, UniProt Q14671 828-1176, C935W;R936Y;Q939R). In short, it runs like this: as §1
A further test concerns the target PUM1 PUF domain R3-LRV (Homo sapiens, UniProt Q14671 828-1176, C935L;Q939V). In short, it runs like this:
as §1

Another test addresses PUM1 PUF domain R3-RPW (Homo sapiens, UniProt Q14671 828-1176, C935R;R936P;Q939W). In short, it runs like this:
as §1

The next test concerns the target PUM1 PUF domain R3-NPG (Homo sapiens, UniProt Q14671 828-1176, C935N;R936P;Q939G). The method in brief:
as §1

A further test deals with PUM1 PUF domain R2-RKS (Homo sapiens, UniProt Q14671 828-1176, N899R;Y900K;Q903S). The method in brief: as §1
A further test has as its target T1, PUM1 PUF domain R6-IWQ (Homo sapiens, UniProt Q14671 828-1176, N1043I;Y1044W).
T1 sequence: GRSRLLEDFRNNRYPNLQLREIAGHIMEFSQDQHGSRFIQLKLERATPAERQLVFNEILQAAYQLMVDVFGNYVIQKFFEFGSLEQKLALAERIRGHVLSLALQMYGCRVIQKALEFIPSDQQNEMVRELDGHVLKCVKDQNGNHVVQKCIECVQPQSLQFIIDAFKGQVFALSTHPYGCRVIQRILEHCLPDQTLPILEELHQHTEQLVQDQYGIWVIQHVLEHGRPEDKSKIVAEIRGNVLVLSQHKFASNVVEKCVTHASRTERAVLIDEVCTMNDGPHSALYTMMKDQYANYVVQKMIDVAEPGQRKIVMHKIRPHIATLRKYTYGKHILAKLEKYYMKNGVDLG
In short, it runs like this: as §1

The target of the next test is PUM1 PUF domain R7-VRR (Homo sapiens, UniProt Q14671 828-1176, S1079V;N1080R;E1083R). In short, it runs like this: as §1
In a further test the target is PUM1 PUF domain R2-CWP (Homo sapiens, UniProt Q14671 828-1176, N899C;Y900W;Q903P). The method in brief:
as §1

PUM1 PUF domain R4-SRT, sequence (Q14671 828-1176 N971S/H972R/Q975T): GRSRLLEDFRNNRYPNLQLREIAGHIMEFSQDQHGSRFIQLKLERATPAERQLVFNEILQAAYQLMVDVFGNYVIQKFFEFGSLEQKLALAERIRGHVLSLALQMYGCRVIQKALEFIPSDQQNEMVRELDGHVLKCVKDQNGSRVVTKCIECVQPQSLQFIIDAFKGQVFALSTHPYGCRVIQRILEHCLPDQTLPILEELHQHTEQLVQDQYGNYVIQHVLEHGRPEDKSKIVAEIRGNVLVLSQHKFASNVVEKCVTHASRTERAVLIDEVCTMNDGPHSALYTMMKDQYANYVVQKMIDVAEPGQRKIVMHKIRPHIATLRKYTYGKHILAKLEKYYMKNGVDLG
PUM1 PUF domain R2-RKS, sequence (Q14671 828-1176 N899R/Y900K/Q903S): as the sequence (Q14671 828-1176 N971S/H972R/Q975T) above, with N72R, Y73K, Q76S, S144N, R145H, T148Q counted along it
PUM1 PUF domain R2-CWP, sequence (Q14671 828-1176 N899C/Y900W/Q903P): as the sequence (Q14671 828-1176 N971S/H972R/Q975T) above, with N72C, Y73W, Q76P, S144N, R145H, T148Q counted along it
PUM1 PUF domain R1-QTK, sequence (Q14671 828-1176 S863Q/R864T/Q867K): as the sequence (Q14671 828-1176 N971S/H972R/Q975T) above, with S36Q, R37T, Q40K, S144N, R145H, T148Q counted along it
PUM1 PUF domain R1-RFQ, sequence (Q14671 828-1176 S863R/R864F): as the sequence (Q14671 828-1176 N971S/H972R/Q975T) above, with S36R, R37F, S144N, R145H, T148Q counted along it

Consider “GGCUAGAACUAGUGGAUCCCCCGGCGCCCGGCGGCUCGAGCCCGGGUAAGUGUCAAUAGUCUGCAUGCCGCCGGGCGCCAUGCCUGCAGGUCGACUCUAGAAAACAUG”, for which the figures for the binding signal with PUM1 PUF domain R5-RFE, with PUM1 PUF domain R5-KRI and with PUM1 PUF domain R5-RVM were 4.53 log2 enrichment (interaction score), 4.51 log2 enrichment (interaction score) and 2.54 log2 enrichment (interaction score), respectively.

Consider “GGCUAGAACUAGUGGAUCCCCCGGCGCCCGGCGGCUCGAGCCCGGGUAAGUGUAAAUCGUCUGCAUGCCGCCGGGCGCCAUGCCUGCAGGUCGACUCUAGAAAACAUG”, for which the binding signal was 2.31 log2 enrichment (interaction score) with PUM1 PUF domain R1-QTK and 5.82 log2 enrichment (interaction score) with PUM1 PUF domain R1-RFQ.

As to “GGCUAGAACUAGUGGAUCCCCCGGCGCCCGGCGGCUCGAGCCCGGGUAAGUGUAAAUAGUCUGCAUGCCGCCGGGCGCCAUGCCUGCAGGUCGACUCUAGAAAACAUG”, the binding signal with PUM1 PUF domain R3-IYV was 2.65 log2 enrichment (interaction score); with PUM1 PUF domain R8-RHR, 5.61 log2 enrichment (interaction score); with PUM1 PUF domain R8-RMR it was 1.55 log2 enrichment (interaction score); in the test with PUM1 PUF domain R8-RHA, 3.38 log2 enrichment (interaction score); with PUM1 PUF domain R4-SRT, 3.46 log2 enrichment (interaction score).

Take “GGCUAGAACUAGUGGAUCCCCCGGCGCCCGGCGGCUCGAGCCCGGGUAAGUGUAAGUAGUCUGCAUGCCGCCGGGCGCCAUGCCUGCAGGUCGACUCUAGAAAACAUG”: the binding signal was 4.55 log2 enrichment (interaction score) with PUM1 PUF domain R3-IYV, 2.45 log2 enrichment (interaction score) with PUM1 PUF domain R3-WYR and 3.77 log2 enrichment (interaction score) with PUM1 PUF domain R3-LRV.

In the case of “GGCUAGAACUAGUGGAUCCCCCGGCGCCCGGCGGCUCGAGCCCGGGUAAGUGUAAUUAGUCUGCAUGCCGCCGGGCGCCAUGCCUGCAGGUCGACUCUAGAAAACAUG”, the binding signal was 2.58 log2 enrichment (interaction score) in the test with PUM1 PUF domain R3-WYR, 2.6 log2 enrichment (interaction score) in the test with PUM1 PUF domain R3-RPW, 1.41 log2 enrichment (interaction score) with PUM1 PUF domain R3-LRV and 2.86 log2 enrichment (interaction score) with PUM1 PUF domain R3-NPG.

Turning to “GGCUAGAACUAGUGGAUCCCCCGGCGCCCGGCGGCUCGAGCCCGGGUAAGCGUAAAUAGUCUGCAUGCCGCCGGGCGCCAUGCCUGCAGGUCGACUCUAGAAAACAUG”, the binding signal was 6.54 log2 enrichment (interaction score) in the test with PUM1 PUF domain R8-RHR, 3.05 log2 enrichment (interaction score) with PUM1 PUF domain R8-RMR and 4.75 log2 enrichment (interaction score) with PUM1 PUF domain R8-RHA.

For the sequence “GGCUAGAACUAGUGGAUCCCCCGGCGCCCGGCGGCUCGAGCCCGGGUAAGUGUAAACAGUCUGCAUGCCGCCGGGCGCCAUGCCUGCAGGUCGACUCUAGAAAACAUG”, the binding signal with PUM1 PUF domain R2-RKS was 0.34 log2 enrichment (interaction score).

Regarding “GGCUAGAACUAGUGGAUCCCCCGGCGCCCGGCGGCUCGAGCCCGGGUAAGUGUAAAGAGUCUGCAUGCCGCCGGGCGCCAUGCCUGCAGGUCGACUCUAGAAAACAUG”, the binding signal with PUM1 PUF domain R2-RKS was 4.33 log2 enrichment (interaction score).

“GGCUAGAACUAGUGGAUCCCCCGGCGCCCGGCGGCUCGAGCCCGGGUAAGUGUAUAUAGUCUGCAUGCCGCCGGGCGCCAUGCCUGCAGGUCGACUCUAGAAAACAUG”: in the test with PUM1 PUF domain R4-SRT, the binding signal is 2.14 log2 enrichment (interaction score).

For “GGCUAGAACUAGUGGAUCCCCCGGCGCCCGGCGGCUCGAGCCCGGGUAAGUGAAAAUAGUCUGCAUGCCGCCGGGCGCCAUGCCUGCAGGUCGACUCUAGAAAACAUG”, the binding signal with PUM1 PUF domain R6-IWQ is 4.87 log2 enrichment (interaction score).

With “GGCUAGAACUAGUGGAUCCCCCGGCGCCCGGCGGCUCGAGCCCGGGUAAGUUUAAAUAGUCUGCAUGCCGCCGGGCGCCAUGCCUGCAGGUCGACUCUAGAAAACAUG”, in the test with PUM1 PUF domain R7-VRR, the binding signal is 2.18 log2 enrichment (interaction score).

With “GGCUAGAACUAGUGGAUCCCCCGGCGCCCGGCGGCUCGAGCCCGGGUAAGUGUAAAAAGUCUGCAUGCCGCCGGGCGCCAUGCCUGCAGGUCGACUCUAGAAAACAUG”, the binding signal with PUM1 PUF domain R2-CWP is 6.72 log2 enrichment (interaction score).
